VP16 counter: counter-screen for ROR gamma inhibitors: Gal4-VP16 reporter. Drosophila S2 Gal4-VP16 UAS-luciferase, luminescence, 20 h. Potency, µM (highest dose often 53.6 µM), for inactives: top-dose activity, negative = inhibition, hits mostly inhibitors. 310,000 compounds, 3.5% hits;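 note: Gal4-VP16 expression switched on by copper sulfate through the metallothionein promoter; nearly all actives have a fitted effect of over 50% in size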
Tau ThT inhib: inhibitors of human tau fibril formation, thioflavin T binding. AID 1460. 270,000 compounds, 2.1% hits. Potency, µM (series often up to 57.4 µM), inactives show at the top dose activity, negative = inhibition, actives largely listed as inhibitors. P10636. recombinant tau K18 P301L, heparin-induced fibrillization, ThT fluorescence; note: nearly all actives have a fitted effect of over 55% in size
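Fibril formation assay: tau K18 P301L at 15 uM with trace Alexa 594 label, heparin inducer 20 uM, pH 7 sodium acetate buffer, 37 C for 6 hr; endpoint ThT signal.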
Tau fibril FP: tau fibrillization inhibition (FP). P10636. K18 P301L tau heparin fibrillization, Alexa594 FP, 6 h. Potency, µM (top dose mostly 57.7 µM), without a hit: top-dose activity, negative = inhibition, most hits filed as inhibitors. 280,000 compounds, 0.39% hits; note: nearly all actives have a fitted effect of over 55% in size
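FP of Alexa 594-tau after heparin (20 uM) induction. Substrate: human K18 P301L, 15 uM unlabeled, 0.24 uM labeled. Buffer 100 mM sodium acetate pH 7. 6 hr, 37 C.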
RORgamma inh: blocks mouse ROR gamma transcriptional activity. P51450. 310,000 compounds, 5.4% hits. Potency, µM (doses to about 53.6 µM), inactives show at the top dose activity change, negative = inhibition, usual class: inhibitors. AID 2551. Drosophila S2 Gal4-RORgamma UAS-luciferase reporter, 20 h; note: nearly all actives have a fitted effect of over 60% in size
Target sequence (P51450 whole entry, looked up, the tested form may be a part): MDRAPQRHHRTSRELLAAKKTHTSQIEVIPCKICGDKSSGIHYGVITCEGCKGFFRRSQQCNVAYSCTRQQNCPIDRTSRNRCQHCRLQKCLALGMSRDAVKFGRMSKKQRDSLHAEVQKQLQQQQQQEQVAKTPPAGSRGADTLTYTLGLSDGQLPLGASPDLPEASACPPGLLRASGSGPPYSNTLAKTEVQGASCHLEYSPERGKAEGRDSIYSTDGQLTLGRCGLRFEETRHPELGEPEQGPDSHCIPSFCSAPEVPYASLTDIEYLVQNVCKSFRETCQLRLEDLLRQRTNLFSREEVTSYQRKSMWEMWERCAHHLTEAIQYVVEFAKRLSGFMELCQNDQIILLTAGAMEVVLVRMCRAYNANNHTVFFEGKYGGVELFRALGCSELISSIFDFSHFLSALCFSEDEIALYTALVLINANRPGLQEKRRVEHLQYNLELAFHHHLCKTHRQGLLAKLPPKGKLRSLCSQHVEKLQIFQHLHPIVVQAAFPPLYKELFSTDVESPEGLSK
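Drosophila S2 cells stably expressing Gal4-DBD/mouse RORγ fusion under metallothionein promoter plus UAS-luciferase; compound 1 h, then 700 uM CuSO4 induction for 20 h at ambient temperature; inhibition read as reduced luminescence.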
Tau fluor counter: counter-screen for tau fibril formation inhibitors; tau K18 P301L (four-repeat tau fragment) Alexa594 fluorescence, heparin fibrillization; Potency, µM (series often up to 57.7 µM), inactives show at the top dose activity change, negative = decrease; 280,000 compounds, 0.93% hits; AID 1463; note: nearly all actives have a fitted effect of over 55% in size
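Human K18 P301L tau (15 uM unlabeled plus 0.24 uM Alexa 594-labeled, final) in 100 mM sodium acetate pH 7 was mixed with compound and 20 uM heparin and incubated 6 hr at 37 C.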
Active calls of the source: *; [ ] = dose if it differs, or a comment. Rows were chosen to be rich in hits. Some 7.3% of all compounds tested hit in one or more screens of this group. Calls come from the whole dose curve; as a rule, active = well fitted curve in the direction sought with a large enough effect; inconclusive = small, poorly fitted or top-dose-only effect, or another doubt; inactive = no such curve, though single readings can be large; an effect the other way counts as inactive or inconclusive. % is set by controls: 0 for no effect and ±100 for the full control effect; potency is the fitted concentration of half-maximal effect.

How did Cc1cccc(NC(=S)N/N=C/c2cccc(O)c2)c1C do in these assays?
VP16 counter: 14µM*; Tau ThT inhib: -6%; Tau fibril FP: -9%; RORgamma inh: 4.5µM*; Tau fluor counter: -28%

What do the screens show for `COc1ccc(C2NC(=O)C(C#N)=C(S)N2c2ccc(C)cc2)cc1OC` (centres undefined)?
VP16 counter: -24%; Tau ThT inhib: 32µM*; Tau fibril FP: inconclusive; RORgamma inh: inconclusive; Tau fluor counter: -19%

Results for CN(C)c1ccc(N=Nc2ccccc2C(=O)OCC(=O)NCC2CCCCC2)cc1 ?
VP16 counter: -7%; Tau ThT inhib: 1.8µM*; Tau fibril FP: inconclusive; RORgamma inh: 6%; Tau fluor counter: 14%

Results for COc1ccc(-c2cc(C)no2)cc1S(=O)(=O)N1CCOc2ccccc21 ?
VP16 counter: 0%; Tau ThT inhib: -1%; Tau fibril FP: -14%; RORgamma inh: -5%; Tau fluor counter: inconclusive

Results for Cc1ccccc1OCC(=O)Nc1ccncc1 ?
VP16 counter: 11µM*; RORgamma inh: inconclusive

How did Cc1ccc2nc(-c3ccc(NC(=S)NC4CC(C)(C)NC(C)(C)C4)cc3)sc2c1 do in these assays?
VP16 counter: 1%; Tau ThT inhib: inconclusive; Tau fibril FP: 11µM*; RORgamma inh: inconclusive; Tau fluor counter: 7.9µM*[quencher]

Results for N=c1oc2ccc3ccccc3c2cc1C(N)=S ?
VP16 counter: inconclusive; Tau ThT inhib: inconclusive; Tau fibril FP: 3%; RORgamma inh: 6.3µM*; Tau fluor counter: -14%

How did Cc1ccc(S(=O)(=O)N(C(=O)c2ccco2)c2cc3sc(=O)oc3c3ccccc23)cc1 do in these assays?
VP16 counter: inconclusive; Tau ThT inhib: 14µM*; Tau fibril FP: 22µM*; RORgamma inh: -39%; Tau fluor counter: inconclusive

How did Cc1ccc(Nc2nc(C)c(NC(=O)c3ccc(C)cc3)c(Nc3ccc(C)cc3)n2)cc1 do in these assays?
Tau ThT inhib: -21%; Tau fibril FP: -5%; Tau fluor counter: inconclusive

What do the screens show for `Nc1ncnc(Oc2cccc3cccnc23)c1[N+](=O)[O-]`?
VP16 counter: 8.9µM*; Tau ThT inhib: inconclusive; Tau fibril FP: -5%; RORgamma inh: 4.5µM*; Tau fluor counter: -10%

How did COc1cc(OC)cc(N(C(=O)c2snc(C(N)=O)c2N)C(C(=O)NCC2CCCO2)c2ccc(C)o2)c1 (centres undefined) do in these assays?
VP16 counter: 19%; RORgamma inh: 9%

Results for COc1ccc(-c2ccc(=O)n(CC(=O)Nc3ccccc3C(F)(F)F)n2)cc1 ?
Tau ThT inhib: inconclusive; Tau fibril FP: -4%; Tau fluor counter: -13%

Results for Cc1cccc(CS(=O)(=O)c2ncc(Cl)c(C(=O)Nc3c(C)cccc3C)n2)c1 ?
VP16 counter: 8.9µM*; RORgamma inh: inconclusive

Results for O=C(CSc1n[nH]c(-c2ccccc2O)n1)N1CCCc2ccccc21 ?
VP16 counter: 14%; Tau ThT inhib: -9%; Tau fibril FP: -7%; RORgamma inh: 11µM*; Tau fluor counter: -25%

How did Cc1ccc(CC2S/C(=N/N=C/c3ccco3)NC2=O)cc1 (centres undefined) do in these assays?
VP16 counter: 11µM*; Tau ThT inhib: 2%; Tau fibril FP: 5%; RORgamma inh: 1.4µM*; Tau fluor counter: 7%

How did CC1CCn2c(nc3cc(C(=O)NCCc4ccccc4)ccc32)C1 (centres undefined) do in these assays?
Tau ThT inhib: inconclusive; Tau fibril FP: -6%; Tau fluor counter: -5%

What do the screens show for `COc1ccc(NC(=S)Nc2ccccc2OC)c(OC)c1`?
VP16 counter: 1%[10 µM]; Tau ThT inhib: 4%; Tau fibril FP: -3%; RORgamma inh: 14%; Tau fluor counter: -3%

What do the screens show for `CC(=O)Nc1ccc(S(=O)(=O)N2CCN(C(=O)c3ncoc3-c3ccc(F)cc3)CC2)cc1`?
VP16 counter: 6%; RORgamma inh: 4%

How did O=C1CNC(=O)/C(=C\c2ccccc2)N1 do in these assays?
VP16 counter: 2%; RORgamma inh: -1%

Screens (PubChem)
